# Laboratory results from PubChem BioAssay (NCATS).
# Results filed as inconclusive are left out. A call without a number means that no potency is given here. Active and inactive are the calls of the source. Unless noted, calls come from the whole dose curve; as a rule, active = well fitted curve in the direction sought with a large enough effect; inconclusive = small, poorly fitted or top-dose-only effect, or another doubt; inactive = no such curve, though single readings can be large; an effect the other way counts as inactive or inconclusive.
# Assays:
# [1] = qHTS assay for measurement of the activity of small molecule inhibitors on Zika virus induced Caspase-3 activity in human iPSC derived neural progenitor cells (hNPCs) (AID 1224857); note: nearly all actives have a fitted effect of over 65% in size
# How it was run: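 Percent inhibition of virus-induced caspase-3/7 luminescence (Caspase-Glo), scaled between uninfected cells and Zika-infected cells. hNPCs received compound 1 hr before ZIKV at 2 FFU/cell, with 6 hours infection at 37 C.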
# [2] = qHTS assay for measurement of the activity of small molecule inhibitors on Zika virus induced Caspase-3 activity in human astrocytoma cells (AID 1224859)
# How it was run: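 Luminescent caspase-3/7 read-out (30 min reagent, room temperature) in human SNB-19 cells infected 6 h with ZIKV (2 FFU/cell) after 1 h compound pre-incubation; Data were normalised to uninfected and infected wells.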
# [3] = qHTS assay to identify small molecule inhibitors of chordoma cells - UCH-2 (AID 1259356); note: potency is the fitted concentration of half-maximal effect
# [4] = P-glycoprotein substrates identified in KB-8-5-11 adenocarcinoma cell line, qHTS therapeutic library screen (AID 1346987); note: nearly all actives have a fitted effect of over 65% in size; note: potency is the fitted concentration of half-maximal effect
# How it was run: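 KB-8-5-11: colchicine-selected sub-line of KB-3-1 over-expressing P-gp; assay medium lacked colchicine. 72 h drug exposure at 37 degree C, CellTiter-Glo.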
# [5] = qHTS assay to identify small molecule inhibitors of chordoma cells - UCH-1 (AID 1259355); note: nearly all actives have a fitted effect of over 55% in size; note: potency is the fitted concentration of half-maximal effect
# How it was run: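 Seed 800 cells per well; incubate overnight at 37 C, 5% CO2. Add test compounds (15 concentrations), then the auranofin–topoisomerase-agent combination. Incubate 48hr, add CellTiter-Glo, wait 30min, read luminescence.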
# [6] = NS1 protein of Zika virus - qHTS assay to identify small molecule inhibitors in human HEK 293 cells (AID 1347053); note: nearly all actives have a fitted effect of over 55% in size
# How it was run: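 Following 20 h seeding, HEK 293 cells took compound, then 1 h later ZIKV MR766 (MOI = 0.5). Incubation ran 24 h at 37 C before TR-FRET detection of NS1; a drop in signal indicates inhibition.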
# [7] = Natriuretic polypeptide receptor (hNpr1) antagonism - Pilot counterscreen GloSensor control cell line (AID 1347045; calls by dose curve)
# How it was run: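 HEK293 cells carrying the GloSensor cGMP sensor (GIP/pGS-40F) were loaded with 2% GloSensor reagent for 2 h, exposed to compounds for 30 min, and then stimulated with 50 uM sodium nitroprusside for 20 min at room temperature.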
# [8] = target: Atrial natriuretic peptide receptor 2 (Homo sapiens) (UniProt P20594); experiment: Natriuretic polypeptide receptor (hNpr2) antagonism - Pilot subtype selectivity assay (AID 1347050; calls by dose curve)
# How it was run: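 Pilot selectivity screen against hNpr2: HEK293 cGMP-sensor cells are treated with LOPAC1280 compounds, then with hNppC peptide at 1 nM final. The cGMP-driven luminescence change over 20 min at room temperature is the read-out.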
# [9] = target: Tyrosine-protein phosphatase non-receptor type substrate 1 (Homo sapiens) + Leukocyte surface antigen CD47 (Homo sapiens) (UniProt P78324+Q08722); experiment: CD47-SIRPalpha protein protein interaction - LANCE assay qHTS validation (AID 1347057; active = well fitted curve in the direction sought with a large enough effect in the signal ratio, with a control signal flat, not every such curve was filed as active; the % refers to the signal ratio)
# How it was run: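 First, His-tagged CD47 and Eu-labelled anti-His antibody met the compound for 30 min; next, site-specifically biotinylated SIRPalpha was added for 30 min; finally streptavidin-APC was added before reading the TR-FRET ratio.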
# [10] = target: Atrial natriuretic peptide receptor 1 (Homo sapiens) (UniProt P16066); experiment: Natriuretic polypeptide receptor (hNpr1) antagonism - Pilot screen (AID 1347049; calls by dose curve;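 note: agonist-evoked cGMP luminescence read 20 min after hNppA addition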)
# How it was run: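 Readout is cGMP-driven firefly luciferase luminescence in HEK293 cells carrying hNpr1 and a PDE5-domain GloSensor, read before and 20 min after 0.1 nM hNppA stimulation. Cells had 2% substrate reagent for 2 h and test compound for 30 min.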
# [11] = P-glycoprotein substrates identified in KB-3-1 adenocarcinoma cell line, qHTS therapeutic library screen (AID 1346986); settings: KB-3-1 parental cells viability, CellTiter-Glo, 72 h; at 44.5 µM (top of the series); note: nearly all actives have a fitted effect of over 60% in size
# How it was run: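 Counter-screen: cherry-picked hits retested in the KB pair and in HEK-293 pcDNA/MDR-19 cells ± tariquidar. Primary screen used 72 h CellTiter-Glo viability in KB-3-1 and KB-8-5-11.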
# [12] = qHTS profiling of the MIPE4 collection as inhibitors of Plasmodium falciparum (DD2) proliferation (AID 743345; call rule not given here); settings: P. falciparum Dd2 in erythrocytes, SYBR Green DNA, 72 h; at 28.5 µM (top of the series) unless noted
# How it was run: (§1)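 Erythrocytes infected with P. falciparum (0.3% parasitemia, 2.5% hematocrit) incubated with compounds 72 h at 37 C, 5% CO2. Lysis with saponin/Triton buffer containing SYBR Green I, overnight at room temperature in the dark; DNA fluorescence (485/535 nm) normalised to 0.29 uM artemisinin and DMSO.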
# [13] = qHTS profiling of the MIPE4 collection as inhibitors of Plasmodium falciparum (DD2) proliferation (Rep 2) (AID 743346; call rule not given here); settings: P. falciparum Dd2 in erythrocytes, SYBR Green DNA, 72 h; at 28.5 µM (top of the series) unless noted
# How it was run: as §1
# [14] = qHTS profiling of the MIPE4 collection as inhibitors of Plasmodium falciparum (HB3) proliferation (AID 743347; call rule not given here); settings: P. falciparum HB3 in erythrocytes, SYBR Green DNA, 72 h; at 28.5 µM (top of the series) unless noted
# How it was run: as §1
# Sequence of Tyrosine-protein phosphatase non-receptor type substrate 1 (Homo sapiens) + Leukocyte surface antigen CD47 (Homo sapiens) (P78324 whole entry, looked up): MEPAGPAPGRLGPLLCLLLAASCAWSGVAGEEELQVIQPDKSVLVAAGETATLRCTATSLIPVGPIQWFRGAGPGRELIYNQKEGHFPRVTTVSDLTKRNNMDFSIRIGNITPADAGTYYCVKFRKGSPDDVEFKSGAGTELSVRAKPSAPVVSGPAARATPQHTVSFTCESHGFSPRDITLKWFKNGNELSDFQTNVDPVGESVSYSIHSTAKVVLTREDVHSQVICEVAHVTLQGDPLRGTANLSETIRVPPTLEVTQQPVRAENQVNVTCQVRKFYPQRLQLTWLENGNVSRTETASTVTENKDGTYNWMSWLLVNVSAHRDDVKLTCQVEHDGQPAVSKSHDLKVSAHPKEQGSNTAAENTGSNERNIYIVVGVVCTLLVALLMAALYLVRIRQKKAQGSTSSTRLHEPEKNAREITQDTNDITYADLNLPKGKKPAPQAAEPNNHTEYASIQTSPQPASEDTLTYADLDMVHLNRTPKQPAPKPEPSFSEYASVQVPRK
# Sequence of Tyrosine-protein phosphatase non-receptor type substrate 1 (Homo sapiens) + Leukocyte surface antigen CD47 (Homo sapiens) (Q08722 whole entry, looked up): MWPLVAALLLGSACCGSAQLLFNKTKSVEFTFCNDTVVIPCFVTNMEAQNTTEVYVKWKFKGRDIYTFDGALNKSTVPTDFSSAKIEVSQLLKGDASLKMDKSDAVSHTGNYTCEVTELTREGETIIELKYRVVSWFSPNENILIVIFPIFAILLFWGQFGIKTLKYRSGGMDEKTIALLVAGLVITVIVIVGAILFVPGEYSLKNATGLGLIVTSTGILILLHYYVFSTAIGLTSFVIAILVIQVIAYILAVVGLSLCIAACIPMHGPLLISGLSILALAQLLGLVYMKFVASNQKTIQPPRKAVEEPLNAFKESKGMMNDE
# Sequence of Atrial natriuretic peptide receptor 2 (Homo sapiens) (P20594 whole entry, looked up): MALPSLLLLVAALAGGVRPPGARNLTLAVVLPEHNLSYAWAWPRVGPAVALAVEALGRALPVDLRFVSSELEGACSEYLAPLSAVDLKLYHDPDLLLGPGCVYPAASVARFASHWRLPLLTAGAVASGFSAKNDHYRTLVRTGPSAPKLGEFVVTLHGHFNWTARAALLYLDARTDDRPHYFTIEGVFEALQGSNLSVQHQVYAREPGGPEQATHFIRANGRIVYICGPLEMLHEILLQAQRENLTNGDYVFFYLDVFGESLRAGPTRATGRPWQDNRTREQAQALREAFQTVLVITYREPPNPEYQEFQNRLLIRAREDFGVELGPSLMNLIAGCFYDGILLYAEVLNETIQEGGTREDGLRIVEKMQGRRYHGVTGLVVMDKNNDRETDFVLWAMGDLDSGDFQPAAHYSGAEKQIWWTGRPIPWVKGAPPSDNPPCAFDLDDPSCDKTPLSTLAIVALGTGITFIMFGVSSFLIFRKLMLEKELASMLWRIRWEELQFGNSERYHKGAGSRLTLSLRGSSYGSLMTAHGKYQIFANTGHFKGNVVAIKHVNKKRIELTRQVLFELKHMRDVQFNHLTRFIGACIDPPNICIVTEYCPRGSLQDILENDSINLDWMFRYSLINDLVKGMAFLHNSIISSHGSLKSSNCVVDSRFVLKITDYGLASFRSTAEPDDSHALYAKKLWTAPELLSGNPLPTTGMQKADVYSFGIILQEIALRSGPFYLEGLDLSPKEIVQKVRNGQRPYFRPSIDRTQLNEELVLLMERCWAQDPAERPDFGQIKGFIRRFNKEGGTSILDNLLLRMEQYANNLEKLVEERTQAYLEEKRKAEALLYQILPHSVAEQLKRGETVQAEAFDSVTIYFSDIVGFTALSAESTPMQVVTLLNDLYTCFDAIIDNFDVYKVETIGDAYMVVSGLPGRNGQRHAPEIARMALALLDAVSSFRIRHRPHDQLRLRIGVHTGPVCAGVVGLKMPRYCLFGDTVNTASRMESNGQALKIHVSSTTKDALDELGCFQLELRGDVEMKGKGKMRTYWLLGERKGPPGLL
# Sequence of Atrial natriuretic peptide receptor 1 (Homo sapiens) (P16066 whole entry, looked up): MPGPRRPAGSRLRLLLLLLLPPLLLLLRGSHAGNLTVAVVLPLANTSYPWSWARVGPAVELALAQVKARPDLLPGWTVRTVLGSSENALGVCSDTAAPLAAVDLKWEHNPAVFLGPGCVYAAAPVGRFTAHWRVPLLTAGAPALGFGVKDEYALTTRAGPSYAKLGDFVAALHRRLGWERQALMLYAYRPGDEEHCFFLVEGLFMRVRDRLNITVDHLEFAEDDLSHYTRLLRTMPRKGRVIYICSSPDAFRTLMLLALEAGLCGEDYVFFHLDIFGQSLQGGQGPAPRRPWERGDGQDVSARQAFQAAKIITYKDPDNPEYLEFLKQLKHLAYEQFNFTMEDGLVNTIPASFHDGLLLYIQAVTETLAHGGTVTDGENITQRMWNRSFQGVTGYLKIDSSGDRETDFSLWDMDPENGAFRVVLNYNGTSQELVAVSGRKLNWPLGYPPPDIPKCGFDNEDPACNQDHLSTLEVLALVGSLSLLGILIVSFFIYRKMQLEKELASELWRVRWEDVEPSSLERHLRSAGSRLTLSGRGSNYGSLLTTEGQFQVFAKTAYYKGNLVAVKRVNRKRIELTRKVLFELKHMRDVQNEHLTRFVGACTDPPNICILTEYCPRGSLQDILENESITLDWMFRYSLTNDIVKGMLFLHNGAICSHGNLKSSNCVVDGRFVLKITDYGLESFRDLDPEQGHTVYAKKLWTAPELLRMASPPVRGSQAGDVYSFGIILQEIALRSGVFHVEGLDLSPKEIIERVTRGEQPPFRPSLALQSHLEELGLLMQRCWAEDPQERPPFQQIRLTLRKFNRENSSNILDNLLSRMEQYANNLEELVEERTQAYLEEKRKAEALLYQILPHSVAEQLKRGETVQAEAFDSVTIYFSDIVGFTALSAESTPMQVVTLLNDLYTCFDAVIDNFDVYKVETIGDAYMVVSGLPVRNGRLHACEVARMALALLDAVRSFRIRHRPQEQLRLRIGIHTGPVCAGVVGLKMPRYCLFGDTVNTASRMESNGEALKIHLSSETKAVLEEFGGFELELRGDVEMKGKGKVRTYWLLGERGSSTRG
structure (smiles),measurement,setting,value
OC[C@H]1O[C@@H](n2cnc3c(=S)nc[nH]c32)[C@H](O)[C@@H]1O,outcome,[1],inactive
same,outcome,[2],inactive
same,Potency,[3],inactive
same,Potency,[4],1.84 µM (active)
CCN1CCN(c2cc3c(cc2F)c(=O)c(C(=O)O)cn3C2CC2)CC1,outcome,[1],inactive
same,outcome,[2],inactive
same,Potency,[5],inactive
same,Potency,[4],inactive
same,Potency,[6],inactive
O=C1OC(c2ccc(O)cc2)(c2ccc(O)cc2)c2ccccc21,outcome,[1],inactive
same,outcome,[2],inactive
same,Potency,[5],inactive
same,Potency,[6],inactive
NC(CO)(CO)CO,outcome,[1],inactive
same,outcome,[2],inactive
same,Potency,[5],inactive
same,Potency,[4],inactive
same,Potency,[6],inactive
CNCCC(Oc1ccccc1C)c1ccccc1 (stereo not given),outcome,[1],inactive
same,outcome,[2],inactive
same,Potency,[5],inactive
same,outcome,[7],inactive
same,outcome,[8],inactive
same,Potency,[6],inactive
same,outcome,[9],inactive
CCCCc1nc(Cl)c(CO)n1Cc1ccc(-c2ccccc2-c2nn[nH]n2)cc1,outcome,[1],inactive
same,outcome,[2],inactive
same,Potency,[5],inactive
same,Potency,[6],inactive
C[C@]12C=CC(=O)C=C1CC[C@@H]1[C@@H]2[C@@H](O)C[C@@]2(C)[C@H]1CC[C@]2(O)C(=O)CO,outcome,[1],inactive
same,outcome,[2],inactive
same,Potency,[5],inactive
same,Potency,[4],inactive
same,Potency,[6],inactive
CN1C2CCC1CC(OC(=O)c1c[nH]c3ccccc13)C2 (stereo not given),outcome,[1],inactive
same,outcome,[2],inactive
same,Potency,[5],inactive
same,outcome,[7],inactive
same,outcome,[10],inactive
same,outcome,[8],inactive
same,Potency,[6],inactive
same,outcome,[9],inactive
CCCCOc1ccc(C(=O)CCN2CCCCC2)cc1,outcome,[1],inactive
same,outcome,[2],inactive
same,Potency,[5],inactive
same,Potency,[6],inactive
Oc1c(Cl)cc(Cl)cc1Sc1cc(Cl)cc(Cl)c1O,outcome,[1],inactive
same,outcome,[2],inactive
same,Potency,[5],inactive
same,Potency,[4],4.61 µM (active)
same,Potency,[6],inactive
Nc1ccc(/C=C/c2ccc(N)cc2S(=O)(=O)O)c(S(=O)(=O)O)c1,"activity change, negative = inhibition",[1],-14.7% [at 0.568 µM] (inactive)
same,"activity change, negative = inhibition",[2],-3.2% [at 0.568 µM] (inactive)
same,Potency,[5],inactive
same,Potency,[4],inactive
same,"activity change, negative = inhibition",[6],-8.83% [at 0.593 µM] (inactive)
CCCCC(CC)CN=C(N)NC(N)=NCCCCCCN=C(N)NC(N)=NCC(CC)CCCC (stereo not given),outcome,[1],inactive
same,outcome,[2],inactive
same,Potency,[3],25.9 µM (active)
CC(=O)Oc1ccc(C(=C2CCCCC2)c2ccc(OC(C)=O)cc2)cc1,outcome,[1],inactive
same,outcome,[2],inactive
same,Potency,[5],inactive
same,Potency,[6],inactive
CC(Cc1ccccc1)(NC(=O)CN)c1ccccc1 (stereo not given),outcome,[1],inactive
same,outcome,[2],inactive
same,Potency,[5],inactive
same,Potency,[4],inactive
same,Potency,[6],inactive
CC(=O)O[C@]1(C(C)=O)CC[C@H]2[C@@H]3C[C@H](C)C4=CC(=O)CC[C@]4(C)[C@H]3CC[C@@]21C,outcome,[1],inactive
same,outcome,[2],inactive
same,Potency,[3],inactive
same,outcome,[11],inactive
same,Potency,[4],10.3 µM (active)
same,Potency,[6],inactive
CC(=O)OCC(=O)NCCCOc1cccc(CN2CCCCC2)c1,outcome,[1],inactive
same,outcome,[2],inactive
same,Potency,[5],inactive
same,Potency,[6],inactive
Oc1c(I)cc(Cl)c2cccnc12,outcome,[1],inactive
same,outcome,[2],inactive
same,Potency,[3],inactive
COc1cccc2c1C(=O)c1c(O)c3c(c(O)c1C2=O)C[C@@](O)(C(C)=O)C[C@@H]3O[C@H]1C[C@H](N)[C@H](O)[C@H](C)O1,outcome,[1],inactive
same,outcome,[2],inactive
same,Potency,[5],1.78 µM (active)
same,Potency,[6],inactive
CN(C)C(=S)SC(=S)N(C)C,outcome,[1],inactive
same,outcome,[2],inactive
same,Potency,[3],inactive
same,Potency,[4],inactive
CCOC(=O)c1cccc(N)c1,outcome,[1],inactive
same,outcome,[2],inactive
same,Potency,[5],inactive
same,Potency,[4],inactive
same,Potency,[6],inactive
CCOC(=O)COc1ccc2c(C)c(CCN(CC)CC)c(=O)oc2c1Cl,outcome,[1],inactive
same,outcome,[2],inactive
same,Potency,[5],inactive
same,Potency,[4],inactive
same,Potency,[6],inactive
N[C@@H](CCC(=O)N[C@@H](CS)C(=O)NCC(=O)O)C(=O)O,outcome,[1],inactive
same,outcome,[2],inactive
same,Potency,[5],inactive
same,Potency,[6],inactive
COc1cccc(CCc2ccccc2OCC(CN(C)C)OC(=O)CCC(=O)O)c1 (stereo not given),"parasite growth remaining, % of DMSO control (lower = more inhibition)",[12],11.9%
same,"parasite growth, % of control (lower = inhibition)",[13],21.2%
same,"growth, % of control",[14],5.27%
same,outcome,[1],inactive
same,outcome,[2],inactive
same,Potency,[5],inactive
same,Potency,[6],inactive
CC(=O)N/N=C/c1ccc([N+](=O)[O-])o1,outcome,[1],inactive
same,outcome,[2],inactive
same,Potency,[5],inactive
same,Potency,[4],inactive
same,Potency,[6],inactive
C=C1C(=C/C=C2\CCC[C@]3(C)[C@@H]([C@H](C)/C=C/[C@@H](O)C4CC4)CC[C@@H]23)C[C@@H](O)C[C@@H]1O,outcome,[1],inactive
same,outcome,[2],inactive
same,Potency,[5],inactive
same,Potency,[4],8.2 µM (active)
same,Potency,[6],inactive
